Shown are actives, neighbours in structure and some others; about 8.5% of the full set was active somewhere.
JMJD2E inh: blocks human JMJD2E demethylase activity. JMJD2E catalytic domain, FDH-coupled NADH fluorescence (FDH is formaldehyde dehydrogenase). Potency, µM (highest dose often 57.1 µM), hits mostly inhibitors. hit rate 1.6% among 230,000. AID 2147; further: nearly all actives have a fitted effect of over 50% in size
Target sequence (B2RXH2 1-337 limits assumed): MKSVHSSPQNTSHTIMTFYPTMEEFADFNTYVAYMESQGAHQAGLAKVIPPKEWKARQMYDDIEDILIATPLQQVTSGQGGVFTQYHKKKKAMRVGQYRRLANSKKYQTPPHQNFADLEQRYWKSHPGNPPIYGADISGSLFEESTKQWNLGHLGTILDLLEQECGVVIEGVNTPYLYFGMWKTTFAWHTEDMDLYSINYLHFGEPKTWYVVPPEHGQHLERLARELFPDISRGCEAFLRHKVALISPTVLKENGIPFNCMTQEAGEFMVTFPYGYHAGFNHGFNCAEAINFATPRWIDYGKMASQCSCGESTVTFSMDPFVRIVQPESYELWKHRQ
Sfp PPTase inh: Sfp phosphopantetheinyl transferase inhibition. Q9F4F7. AID 1490. Biochemical Sfp PPTase activity, qHTS. hit rate 3.5% among 310,000. Potency, µM, most hits filed as inhibitors; active means well fitted curve in the direction sought with a large enough effect; inconclusive means small, poorly fitted or top-dose-only effect, or another doubt; inactive means no such curve, though single readings can be large; an effect the other way counts as inactive or inconclusive;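 further: the enzyme is Sfp with the accession as filed and its product quenches rhodamine fluorescence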
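Compounds were incubated with enzyme (final 15 nM) for 15 min at room temperature before substrate addition started the reaction. Fluorescence at 525 nm excitation, 598 nm emission was recorded immediately and after 30 minutes.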
GoLoco inh red: RGS12 GoLoco-Gai1 interaction inhibition | P63096 | Gai1:RGS12 GoLoco peptide FP, rhodamine, 10 min | Potency, µM (top dose mostly 61.6 µM), most hits filed as inhibitors | hit rate 0.44% among 230,000 | AID 880; active means well fitted inhibition curve with a large enough effect, not every such curve was filed as active; inactive means no such curve, though single readings can be large or run the other way; further: nearly all actives have a fitted effect of over 30% in size
ALDH1A1 block: ALDH1A1 (human) enzyme inhibition; Purified ALDH1A1, NADH fluorescence, propionaldehyde substrate; AID 1030; Potency, µM (titrated, usually from 75.3 µM), actives largely listed as inhibitors; P00352; hit rate 7.3% among 220,000
Coupling enz: inhibits coupling enzyme system, counter-screen for aldolase hits; coupling enzyme system counterscreen, AmpLite Red fluorescence; activity change, negative = inhibition, % at 58.2 µM, hits read low; hit rate 0.67% among 290,000; AID 2472; in the data active means activity change below about -30%
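First, compound is pin-transferred into glyceraldehyde-3-phosphate coupling-enzyme reagent at 57.5 uM final and held 10 min at RT. Next, substrate, coupling system and AmpLite Red are added. After 20 min RT, fluorescence (525/598 nm) is read.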
NPSR antag: neuropeptide S receptor (human) antagonism, cAMP; Q6W5P4; CHO-NPSR cells, cAMP TR-FRET, antagonist mode; Potency, µM (series often up to 38.3 µM), most hits filed as inhibitors; hit rate 1% among 220,000; AID 1461; active means well fitted curve in the direction sought with a large enough effect; inconclusive means small, poorly fitted or top-dose-only effect, or another doubt; inactive means no such curve, though single readings can be large; an effect the other way counts as inactive or inconclusive; further: nearly all actives have a fitted effect of over 50% in size
Each line names hits and unclear results; the compound was inactive in the other large screens; ! = a repeat was not active. Unless noted, the call rests on the fitted dose curve; in most records, active means well fitted inhibition curve with a large enough effect (not every such curve was filed as active); inconclusive means small, poorly fitted or top-dose-only effect, or another doubt; inactive means no such curve, though single readings can be large or run the other way.

COc1ccc(N/C=C(/C(C)=O)c2ccccc2)cc1	ALDH1A1 block 10µM
CCN(CC)C(=O)N1CCN(C)CC1	JMJD2E inh 25.1µM!
Cc1cc(C)cc(NC(=S)Nc2cccc3cnccc23)c1	JMJD2E inh 20µM, Sfp PPTase inh 25.1µM, ALDH1A1 block 11.2µM, Coupling enz -36.1
C/C(Cn1cnc([N+](=O)[O-])n1)=N\NC(=O)c1ccccc1O	none
CN(C)/C=C/c1onc(-c2c(Cl)cccc2Cl)c1C#N	JMJD2E inh inconclusive, ALDH1A1 block 12.6µM
O=C1CCCCCCC1Sc1ccccc1[N+](=O)[O-] (stereo unspecified)	ALDH1A1 block inconclusive
CCCOc1ccc(C2C(=O)N(C3CCCCCC3)CC(=O)N2Cc2ccco2)cc1OC (stereo unspecified)	none
COc1ccc(S(=O)(=O)Nc2ccc(S(=O)(=O)N3CCCCC3)cc2)cc1	ALDH1A1 block 0.355µM
O=C(COC(=O)c1ccc([N+](=O)[O-])s1)Nc1ncc(C(F)(F)F)cc1Cl	JMJD2E inh 20µM, Sfp PPTase inh inconclusive, ALDH1A1 block 18µM
COc1ccc(S(=O)(=O)N(C(C)=O)c2ccc3oc(=O)sc3c2)cc1	Sfp PPTase inh 10µM, ALDH1A1 block inconclusive
COc1ccc(NC(=O)c2ccccc2F)cc1Cl	none
CCCCCCN1C=CC=C/C1=C/C=C(C#N)C#N	Sfp PPTase inh inconclusive
CC[n+]1c(/C=C2\C=C(C)CC(C)C2)sc2ccccc21 (stereo unspecified)	JMJD2E inh inconclusive, Sfp PPTase inh 35µM, ALDH1A1 block inconclusive
Cc1ccccc1CN1CCN(CC(=O)NCc2ccc3c(c2)OCO3)C1=O	ALDH1A1 block 13µM
CCCCNC(=S)NCCN1CCCCC1	Sfp PPTase inh 56µM, ALDH1A1 block inconclusive
COC(=O)c1ccccc1NC1=C/C(=N\S(=O)(=O)c2cccs2)c2ccccc2C1=O	JMJD2E inh inconclusive, ALDH1A1 block 3.2µM
CCCC(=O)Nc1cc(C(F)(F)F)ccc1N1CCOCC1	ALDH1A1 block 3.2µM
Cc1c(Cl)c([N+](=O)[O-])nn1CCCC(=O)Nc1sc2c(c1C(N)=O)CCC(C)C2 (stereo unspecified)	none
Cn1c(=O)c([N+](=O)[O-])c(-n2ccnc2)c2ccccc21	Sfp PPTase inh 56.2µM, ALDH1A1 block inconclusive
CN(C)c1ccc(/C=N/NC(=O)C2COc3ccccc3O2)o1 (stereo unspecified)	Sfp PPTase inh inconclusive, ALDH1A1 block 22.4µM
O=C(CN1CCCC1)Nc1ccccc1Cl	none
CN(C)c1ccc(C(=O)c2ccccc2)cc1	none
O=C(CN1CCC(c2nc3ccccc3s2)CC1)NCc1cccs1	ALDH1A1 block 6.3µM
CN(C)CCCN(C(=O)c1ccc(N2C(=O)CCC2=O)cc1)c1nc2c(F)cccc2s1	none
CC1CCc2sc(C(=O)OCC(=O)NCc3ccc(F)cc3)cc2C1 (stereo unspecified)	none (no result: GoLoco inh red)
O=C(COC(=O)COc1ccccc1[N+](=O)[O-])Nc1ccc(S(=O)(=O)N2CCCCC2)cc1	ALDH1A1 block 14µM
CCc1cc(C(=O)NNC(=O)CCl)sc1C	ALDH1A1 block inconclusive
O=c1cc(-c2ccccc2O)oc2c(O)c(O)ccc12	JMJD2E inh 11µM, Sfp PPTase inh 4µM, ALDH1A1 block 2.5µM, Coupling enz -56 (no result: NPSR antag)
Cc1ccc(OCC(=O)N/N=C/c2ccccc2)c([N+](=O)[O-])c1	none
CCOc1ccc(C(=O)/C=C/Nc2ccc(S(=O)(=O)Nc3onc(C)c3C)cc2)cc1	Sfp PPTase inh inconclusive
CC(=O)N(C1=C(Cl)C(=O)c2ccccc2C1=O)C1CCCCC1	JMJD2E inh inconclusive, Sfp PPTase inh 0.79µM, Coupling enz -88, NPSR antag 6.3µM (no result: ALDH1A1 block)
CC1(C)CC2(CC(c3ccc(F)cc3)c3ccc(O)cc3O2)NC(=S)N1 (stereo unspecified)	none (no result: ALDH1A1 block)
COC(=O)C1=C(C(=O)OC)C(c2cc(Br)ccc2O)c2sc(=O)[nH]c2S1 (stereo unspecified)	Sfp PPTase inh 20µM, ALDH1A1 block inconclusive
Nc1ccc2[nH]ncc2c1	JMJD2E inh inconclusive, ALDH1A1 block inconclusive, Coupling enz -42
C=C(C)CN(CC)c1nc(N)c2c(N)nc3c(c2c1C#N)CC(=O)N3C12CC3CC(CC(C3)C1)C2	NPSR antag 5µM

Screens deposited in PubChem BioAssay by National Center for Advancing Translational Sciences (NCATS).
